This is a sample that favours compounds with a hit; in the whole collection about 2.1% have one here.
EWS-Fli inh = blocks EWS/Fli oncoprotein-driven transcription. inhibition, % at 12.6 µM. AID 651661. A673 NR0B1-luciferase reporter, viability-normalised. 350,000 tested, 0.67% active;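 active means mean inhibition of at least 50% after viability correction, with every replicate also passing that limit; inconclusive means mean reaches 50% but only one of two replicates passes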;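 further: firefly luciferase signal divided by Alamar Blue viability fluorescence both relative to DMSO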
PAX8 reporter = lowers PAX8-driven luciferase in RMG-I cells | inhibition, % at 12.6 µM | AID 652154 | RMG-I TPO-luciferase reporter, SteadyGlo, 24 h | 360,000 tested, 1.2% active;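 active means mean replicate inhibition at least 60% with every replicate also reaching 60%; inconclusive means only one of the two criteria is met; inactive means mean below 60% and not all replicates reaching 60%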;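 further: luciferase light reporting Pax8 driven TPO promoter activity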
KKLEB tox = counter-screen for CF NF-kB inhibitors: cytotoxicity; KKLEB CF airway cells viability, ATPlite luminescence, overnight; hits give low values; cells stimulated with P. aeruginosa culture filtrate; activity change (cytotoxicity), % at 5 µM; 360,000 tested, 0.36% active; AID 602141;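 active means corrected activity change at or below -50% at 5 µM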
CF NFkB inh = inhibitors of cystic fibrosis induced NF-kB | KKLEB NF-kB-GFP reporter, PAF-induced, GFP fluorescence overnight | inhibition, % at 5 µM | 360,000 tested, 0.86% active;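 active means at least 50% inhibition at 5 µM, scaled per plate between neutral and stimulator controls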;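 further: PAF is a Pseudomonas aeruginosa culture filtrate used as stimulus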
HIF-2a block = HIF-2a inhibition | inhibition, % at 18.8 µM | 786-0 RCC cells HIF-2a reporter, luciferase luminescence, overnight | 360,000 tested, 0.72% active;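 active means inhibition of the luminescence signal of 40% or more relative to plate controls, in a single-dose primary screen at 18.75 µM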
CF NFkB conf = CF NF-kB inhibition confirmation, single concentration; shares compounds with CF NFkB inh; KKLEB CF airway cells, PAF-induced NF-kB-GFP fluorescence, overnight; inhibition, % at 5 µM; 1,300 tested, 64% active; in the data active means inhibition above about 40%;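 further: stimulus PAF is a Pseudomonas aeruginosa filtrate and not platelet activating factor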
Hits are given with their value; i = inactive; ? = inconclusive; nt = not tested or not shown.

SMILES	EWS-Fli inh	PAX8 reporter	KKLEB tox	CF NFkB inh	HIF-2a block	CF NFkB conf
C=CC[C@]12CC=CC(=O)[C@@]1(O)O[C@H](c1ccc(OC)c(OC)c1)[C@H]2C	i	nt	i	62.2	i	57.9
Cc1ccc(S(=O)(=O)Nc2ccc3c(c2)C(=O)N([C@H](C)CO)C[C@@H](C)[C@@H](CN(C)C(=O)CCCN(C)C)OCCCC[C@H](C)O3)cc1	i	i	nt	nt	nt	nt
C[C@@H]1CCCCO[C@H](CN(C)C)[C@H](C)CN([C@@H](C)CO)C(=O)c2cc(NC(=O)c3ccncc3)ccc2O1	i	i	nt	nt	nt	nt
Cn1c(=O)n2n(c1=O)[C@H](C1CC1)C=C1CN3[C@@H]([C@H](Cc4ccccc4)OC(=O)[C@@H]3Cc3ccccc3)[C@@H]12	i	i	nt	nt	nt	nt
COc1ccc(-c2cc(C(F)(F)F)nc(S(=O)(=O)CCC(=O)N3CCOCC3)n2)cc1	nt	nt	i	79	i	47
CC12CCC(=O)C=C1CCC1C2C(O)CC2(C)C1CCC2(O)C(=O)COC(=O)CCC1CCCC1 (stereo not given)	nt	nt	i	52.8	i	i
COc1cc(/C=C/C(=O)N2C(=O)c3cccc(N)c3C2=O)cc(OC)c1OC	i	i	i	64	i	i
COc1ccc(-n2nc([N+](=O)[O-])c(=NCc3ccco3)n2O)cc1	i	i	i	i	i	nt
O=C(Nc1ccc(Cl)c(Cl)c1)Nc1ccon1	nt	i	i	54	i	40
O=C(Cc1cccs1)NC(c1ccccc1)c1ccccc1	i	i	i	i	i	nt
CNC[C@@H]1OCCCC[C@H](C)Oc2ccc(NC(=O)Nc3ccc(F)cc3)cc2C(=O)N([C@H](C)CO)C[C@H]1C	i	i	nt	nt	nt	nt
CCCCNC(=S)N/N=C/c1cccc(OCC)c1O	i	i	i	i	i	nt
CC(=O)Nc1ccc2c(c1)C(=O)N(C)[C@@H]1CC[C@H](CC(=O)NCC3CC3)O[C@@H]1CO2	i	i	nt	nt	nt	nt
Cc1ccccc1C(=O)N1CCN(c2ccc(NC(=O)CSc3ccc(Cl)cc3)cc2)CC1	nt	nt	i	61.2	i	71.2
COc1ccc(OC)c(/C=C/C(=O)N2C(=O)c3cccc(N)c3C2=O)c1	i	i	i	60	i	i
CC(=O)OCC(=O)C1(O)CCC2C3CCC4=CC(=O)CCC4(C)C3(Cl)C(O)CC21C (stereo not given)	i	i	i	76.6	i	i
COc1cccc(NC(=O)Nc2ccc3c(c2)C(=O)N(C)C[C@@H](OC)[C@@H](C)CN(C)[C@H](C)CO3)c1	i	i	nt	nt	nt	nt
COc1ccc(/C=N/Nc2nc(-c3cccnc3)nc3ccccc23)cc1OC	i	i	i	64	i	68
O=C(COC(=O)C1CCN(c2ccc(C(F)(F)F)cn2)CC1)Nc1cccc(F)c1	i	i	i	64	i	i
Cc1ccc(Nc2nc3nonc3[nH]c2=O)cc1Cl	i	i	i	51.7	i	80.7
Nc1cc2c(cc1Br)-c1ccccc1C2=NO	i	i	i	50	i	61
O=C(c1cccc(F)c1)N1CC2(C1)[C@@H](c1ccccc1)[C@H](CO)N2Cc1ccccn1	i	i	nt	nt	nt	nt
CC(=O)c1c(O)cc(O)c(C(C)=O)c1O	nt	nt	i	58.9	i	52.4
COc1ccc(C#Cc2ccc([C@H]3[C@@H](CO)N4CCCCN(C(=O)Nc5cccc(F)c5)C[C@@H]34)cc2)cc1	i	i	nt	nt	nt	nt
O=c1cc(-c2ccccc2)[nH]n1-c1ccccc1	i	i	i	58.2	i	i
SMILES	EWS-Fli inh	PAX8 reporter	KKLEB tox	CF NFkB inh	HIF-2a block	CF NFkB conf
C[C@@H]1CN([C@@H](C)CO)C(=O)c2cccc(NC(=O)C3CC3)c2O[C@H]1CN(C)Cc1ccc2c(c1)OCO2	i	nt	nt	nt	nt	nt
C[C@H]1CN([C@@H](C)CO)C(=O)c2cc(NC(=O)c3ccncc3)ccc2O[C@H]1CN(C)C(=O)Nc1ccccc1	nt	i	nt	nt	nt	nt
NC(=O)c1sc2nccc(Nc3ccccc3)c2c1N	nt	nt	i	73	i	73
CC(=O)Nc1ccc(C2=NNC(=Nc3cccc(S(=O)(=O)N(C)C)c3)SC2)cc1	nt	nt	i	i	i	nt
CC1(Cc2ccc(Cl)cc2)C(=O)Nc2ccc(-c3ccc(F)c(Cl)c3)cc21 (stereo not given)	i	i	i	i	i	nt
C[C@@H]1CCCCO[C@H](CN(C)CC2CC2)[C@H](C)CN([C@@H](C)CO)C(=O)c2cc(NC(=O)Nc3cccc4ccccc34)ccc2O1	i	i	nt	nt	nt	nt
COc1cc(CCc2ccccc2)c(C(=O)O)c(O)c1C/C=C(/C)CCC=C(C)C	i	i	i	60.1	i	71.3
COCOc1ccc(/C=C/C(=O)c2c(O)cc(OCOC)cc2OCOC)cc1	nt	nt	i	51.9	i	i
Cc1ccccc1C(=O)N1CCN(c2ccc(NC(=O)c3cccc(OC(C)C)c3)cc2)CC1	nt	i	i	53.0	i	53.1
COc1ccc(C(=O)Nc2cccc(NC(=O)c3ccc(OC)c(OC)c3)n2)cc1OC	i	i	i	83.9	i	62.1
Cc1cc(Br)cn2c(Cc3ccsc3)c(-c3ccc(Cl)cc3)nc12	nt	nt	i	50	i	i
C[C@@H]1CN([C@H](C)CO)C(=O)c2cc(NC(=O)Nc3cccc4ccccc34)ccc2O[C@H]1CN(C)CC1CCCCC1	i	nt	nt	nt	nt	nt
O=S(=O)(Nc1nc2ccccc2nc1N1CCN(c2ccccc2F)CC1)c1ccc(Cl)cc1	nt	nt	i	60.8	i	66.2
Cn1c(Cl)nc2ccccc21	nt	i	i	i	i	nt
CCCN1C[C@@H](C)[C@@H](OC)CN(C)C(=O)c2cc(NC(=O)Nc3ccccc3F)ccc2OC[C@@H]1C	i	i	nt	nt	nt	nt
COc1cccc(S(=O)(=O)N[C@@H]2CC[C@H](CC(=O)NCc3ccccc3)O[C@H]2CO)c1	i	i	nt	nt	nt	nt
Cc1ccc2c(c1)[C@H]1[C@H](CO2)[C@H](c2ccccc2)[C@]2(C)C(=O)Nc3ccc(Br)cc3C(=O)N12	i	i	i	i	i	nt
C[C@@H]1CN([C@@H](C)CO)C(=O)Cc2cc(NC(=O)Nc3ccc(C(F)(F)F)cc3)ccc2O[C@@H]1CN(C)CC1CCCCC1	i	i	nt	nt	nt	nt
COc1ccc(OCC(=O)c2c[nH]c3ccccc23)cc1	i	i	i	i	i	nt
O=C(CN1CCOCC1)N[C@@H]1CC[C@@H](CCn2cc(C3CCCC3)nn2)O[C@@H]1CO	nt	i	nt	nt	nt	nt
COc1ccc2c(C)nc(Nc3nc(-c4ccccc4)cc(=O)[nH]3)nc2c1	i	95.2	i	63.9	i	i
COc1cc(Br)c(C(=O)c2nccc3cc(OC)c(OC)cc23)cc1OC	i	i	i	60	i	i
NC(=S)N1OC[C@@H]2COc3ccc4ccccc4c3[C@@H]21	i	i	i	72.2	i	54.9
C#Cc1cccc(Nc2nc(NC(C)C)nc3ccsc23)c1	i	i	i	50	i	i
CCOC(=O)c1c(C)c2c(=O)[nH]cnc2n1-c1ccccc1	i	i	i	56.3	i	66.3
O=C(COC(=O)c1ccc2ncsc2c1)Nc1ccc(OC(F)(F)F)cc1	i	i	i	52	i	i
COc1cccc(S(=O)(=O)N[C@@H]2CC[C@@H](CCN)O[C@H]2CO)c1	i	i	nt	nt	nt	nt

Source: PubChem
